# Assay results from PubChem BioAssay (NCATS).
# Inconclusive results are not listed. Where a call stands in place of a potency, no number is given. Activity calls are given as the source filed them. Unless noted, the call rests on the fitted dose curve; in most records, active means well fitted curve in the direction sought with a large enough effect; inconclusive means small, poorly fitted or top-dose-only effect, or another doubt; inactive means no such curve, though single readings can be large; an effect the other way counts as inactive or inconclusive.
# Assays:
# [1] = Cell Viability - Jurkat (AID 426;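 active means dose-dependent loss of cell ATP signal giving a full or clear fitted curve, ranked by lower potency value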;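 further: potency means the concentration at half of the fitted maximal effect; cells exposed to compound for 40 hours at 37 °C before ATP read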); details: qHTS
# Summary of the method: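 Cytotoxicity taken as drop in cellular ATP (CellTiter-Glo luminescence, 20 min room temperature) after 40 hr, 37C treatment of 5000 Jurkat Clone E6-1 cells per well; concentration-response fitted with Hill equation for AC50.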
# [2] = Cell Viability - SH-SY5Y (AID 544); details: SH-SY5Y neuroblastoma cell viability; viability change, negative = cytotoxic: at 92.2 µM (top of the series);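 further: cells exposed to compound for 40 hours; nearly all actives have a fitted effect of over 55% in size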; further: potency means the concentration at half of the fitted maximal effect
# Summary of the method: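 Cytotoxicity measured via ATP-dependent luciferase luminescence (CellTiter-Glo) following 40 h, 37 °C exposure of 1500 SH-SY5Y cells per well. Concentration-response data were fitted with the standard Hill equation to give AC50.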
# [3] = MultiTox-Fluor Cytotoxicity Assay - LYMP1-002 - Dead Cells (AID 960); details: LYMP1-002 lymphoblastoid cells, dead-cell protease fluorescence; series mostly up to 46.1 µM; further: nearly all actives have a fitted effect of over 60% in size; further: potency means the concentration at half of the fitted maximal effect
# Summary of the method: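 Dead-cell fluorescence (Ex/Em 485/520) after 16 h compound exposure at 37 C of LYMP1-002 lymphoblastoid cells in complete medium; AC50 by Hill equation, with data scaled between DMSO and 15 uM tetraoctylammonium bromide.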
# [4] = molecular target: Voltage-gated inwardly rectifying potassium channel KCNH2 (Homo sapiens) (UniProt Q12809); experiment: qHTS Assay for Small Molecule Inhibitors of the Human hERG Channel Activity (AID 588834); details: U2OS BacMam hERG, FluxOR thallium flux fluorescence; series mostly up to 92.2 µM;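 further: top concentration of the series differs between compounds; lower thallium flux fluorescence means stronger hERG block; nearly all actives have a fitted effect of over 50% in size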
# Sequence of Voltage-gated inwardly rectifying potassium channel KCNH2 (Homo sapiens) (Q12809 whole entry, looked up): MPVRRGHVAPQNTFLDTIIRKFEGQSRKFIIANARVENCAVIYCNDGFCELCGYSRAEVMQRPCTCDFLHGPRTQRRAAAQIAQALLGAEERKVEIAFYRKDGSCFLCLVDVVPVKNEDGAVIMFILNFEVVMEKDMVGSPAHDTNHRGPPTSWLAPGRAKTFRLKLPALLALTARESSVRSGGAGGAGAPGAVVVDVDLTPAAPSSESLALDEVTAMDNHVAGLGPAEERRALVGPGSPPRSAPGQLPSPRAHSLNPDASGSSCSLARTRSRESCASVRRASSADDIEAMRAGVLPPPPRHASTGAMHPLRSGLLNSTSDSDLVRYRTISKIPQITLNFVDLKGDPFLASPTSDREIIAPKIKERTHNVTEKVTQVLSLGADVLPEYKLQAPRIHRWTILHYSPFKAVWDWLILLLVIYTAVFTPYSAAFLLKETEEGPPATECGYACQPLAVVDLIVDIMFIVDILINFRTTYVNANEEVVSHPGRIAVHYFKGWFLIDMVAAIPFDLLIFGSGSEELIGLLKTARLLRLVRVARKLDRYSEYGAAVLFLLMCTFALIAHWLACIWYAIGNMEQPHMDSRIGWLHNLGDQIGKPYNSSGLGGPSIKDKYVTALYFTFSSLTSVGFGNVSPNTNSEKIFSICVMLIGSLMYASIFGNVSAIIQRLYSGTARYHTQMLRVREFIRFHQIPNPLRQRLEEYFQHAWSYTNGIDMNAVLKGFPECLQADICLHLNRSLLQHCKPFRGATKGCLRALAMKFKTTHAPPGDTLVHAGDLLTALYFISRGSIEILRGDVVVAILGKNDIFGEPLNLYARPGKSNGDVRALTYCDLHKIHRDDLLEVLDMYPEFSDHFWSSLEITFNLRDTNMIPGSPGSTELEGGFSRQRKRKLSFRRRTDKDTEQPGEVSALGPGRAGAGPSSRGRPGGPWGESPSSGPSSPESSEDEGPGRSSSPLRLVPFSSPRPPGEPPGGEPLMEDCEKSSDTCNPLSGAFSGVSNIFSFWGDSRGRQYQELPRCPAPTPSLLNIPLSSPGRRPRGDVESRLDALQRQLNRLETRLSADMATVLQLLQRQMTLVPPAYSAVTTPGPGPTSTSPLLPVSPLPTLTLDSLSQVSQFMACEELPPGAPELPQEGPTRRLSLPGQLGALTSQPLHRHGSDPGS
# Summary of the method: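 Thallium-flux (FluxOR) read-out on FDSS: fluorescence read 10 s before and 2 min after stimulation buffer. hERG-BacMam-transduced U2OS cells, compound exposure about 10 min. AC50 by standard Hill equation.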
# [5] = qHTS assay for small molecule activators of the p53 signaling pathway (AID 651743; active means well fitted activation curve with a large enough effect in the signal ratio, not every such curve was filed as active; the % refers to the signal ratio; further: potency means the concentration at half of the fitted maximal effect); details: HCT-116 p53RE-bla, beta-lactamase FRET ratio, 16 h; activation: stronger effect = higher value
# Summary of the method: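 Agonist-mode quantitative HTS in HCT-116 cells carrying a p53-response-element beta-lactamase reporter; 16 h compound treatment at 37 C, then FRET substrate loading for 2 h at room temperature and fluorescence read.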
# [6] = qHTS assay for small molecule disruptors of the mitochondrial membrane potential - 1 hr assay (AID 651754; calls by dose curve; further: nearly all actives have a fitted effect of over 35% in size; further: potency means the concentration at half of the fitted maximal effect); details: series mostly up to 92.2 µM
# Summary of the method: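 Mitochondrial potential in living HepG2 cells after 1 hr compound treatment at 37C was read with Mito-MPS dye added for a further 30 min. Red aggregate and green monomer fluorescence were measured; loss of potential leaves dye as cytoplasmic monomers.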
# [7] = molecular target: Nuclear receptor ROR-gamma (Homo sapiens) (UniProt P51449); experiment: qHTS assay for small molecule antagonists of the retinoid-related orphan receptor gamma (ROR-gamma) signaling pathway (AID 651802); details: ROR-gamma antagonist cell reporter assay; series mostly up to 92.2 µM; further: nearly all actives have a fitted effect of over 60% in size; further: potency means the concentration at half of the fitted maximal effect
# Sequence of Nuclear receptor ROR-gamma (Homo sapiens) (P51449 whole entry, looked up): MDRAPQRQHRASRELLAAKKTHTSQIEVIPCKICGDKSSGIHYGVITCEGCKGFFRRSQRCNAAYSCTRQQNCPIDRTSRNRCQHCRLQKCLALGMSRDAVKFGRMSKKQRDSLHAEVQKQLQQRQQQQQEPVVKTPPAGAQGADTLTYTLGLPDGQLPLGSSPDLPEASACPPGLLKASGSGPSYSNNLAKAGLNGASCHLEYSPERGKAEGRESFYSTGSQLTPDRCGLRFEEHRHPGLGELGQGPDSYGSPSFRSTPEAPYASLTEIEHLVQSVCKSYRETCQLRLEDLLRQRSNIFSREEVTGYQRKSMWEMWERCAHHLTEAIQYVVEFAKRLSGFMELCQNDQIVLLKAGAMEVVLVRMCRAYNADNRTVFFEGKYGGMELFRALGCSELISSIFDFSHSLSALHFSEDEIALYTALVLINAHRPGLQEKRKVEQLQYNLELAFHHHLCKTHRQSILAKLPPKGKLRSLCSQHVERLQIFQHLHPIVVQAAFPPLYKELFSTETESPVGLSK
# Summary of the method: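 Luminescence (One-Glo, 30 min RT) measured 16 h after compound addition and doxycycline induction at 37C. Reporter: RORE-luciferase under TET-inducible ROR-gamma in CHO cells.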
# [8] = qHTS assay for small molecule agonists of the antioxidant response element (ARE) signaling pathway measured by Nrf2-dependant transcriptional activity (AID 720636; active means well fitted curve in the direction sought with a large enough effect in the repeat runs; an effect the other way counts as inactive or inconclusive); details: ARE-luc HepG2, Nrf2 luciferase reporter, 16 h; series mostly up to 92.4 µM
# Summary of the method: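 Quantitative HTS format in HepG2 cells stably expressing an ARE-luciferase reporter; 16 hr compound treatment at 37 C, luciferase signal detected with ONE-Glo.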
# [9] = Cell Viability - Hek293 (AID 427;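 active means compounds whose dose-response curve shows a full or clear partial loss of cell viability, called from curve shape rather than a numeric limit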;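 further: potency means the concentration at half of the fitted maximal effect; cells exposed to compound for 40 hours at 37 °C before reading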); details: qHTS
# Summary of the method: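 Luminescent ATP read-out (CellTiter-Glo, 20 min RT) after 40 hr compound exposure at 37 °C in complete medium. Signal normalized to DMSO (basal) and 100 uM tamoxifen (100% inhibition); concentration-response fitted with the standard Hill equation to give AC50.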
# [10] = Cell Viability - SK-N-SH (AID 435; calls by dose curve;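 further: potency means the concentration at half of the fitted maximal effect; compound exposure lasted 40 h at 37 °C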); details: SK-N-SH neuroblastoma cell viability qHTS
# Summary of the method: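 CellTiter-Glo ATP luminescence, 20 min RT read; cells pre-plated 5 hr, compound 40 hr at 37 °C, 1500 cells/well, complete medium. Normalized DMSO = 0, 100 uM tamoxifen = 100% inhibition; Hill-fit AC50.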
# [11] = molecular target: Cytochrome P450 3A4 (Homo sapiens) (UniProt P08684); experiment: qHTS Assay for Inhibitors and Substrates of Cytochrome P450 3A4 (AID 884); details: recombinant CYP3A4, Luciferin-PPXE luminescence; series mostly up to 57.1 µM; further: nearly all actives have a fitted effect of over 50% in size; further: potency means the concentration at half of the fitted maximal effect
# Sequence of Cytochrome P450 3A4 (Homo sapiens) (P08684 whole entry, looked up): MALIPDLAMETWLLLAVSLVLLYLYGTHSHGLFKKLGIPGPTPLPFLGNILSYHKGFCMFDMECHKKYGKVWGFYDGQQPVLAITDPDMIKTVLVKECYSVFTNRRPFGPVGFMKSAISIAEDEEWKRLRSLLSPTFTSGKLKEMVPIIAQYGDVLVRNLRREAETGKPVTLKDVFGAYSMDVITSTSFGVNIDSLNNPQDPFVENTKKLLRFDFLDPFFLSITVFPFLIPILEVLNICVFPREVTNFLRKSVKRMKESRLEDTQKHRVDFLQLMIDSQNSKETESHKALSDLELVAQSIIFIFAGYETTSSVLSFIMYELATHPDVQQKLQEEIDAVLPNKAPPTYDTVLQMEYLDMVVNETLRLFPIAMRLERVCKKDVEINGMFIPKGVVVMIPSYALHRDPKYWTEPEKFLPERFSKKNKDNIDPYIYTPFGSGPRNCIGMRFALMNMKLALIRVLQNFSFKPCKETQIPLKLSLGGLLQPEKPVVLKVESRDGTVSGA
# Summary of the method: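 Luminescent readout of luciferin produced by CYP3A4 (20 nM) dealkylation of Luciferin-PPXE, 25 uM (its KM). NADPH-driven reaction ran 60 min at RT after 10 min compound preincubation; data scaled to 57 uM ketoconazole as 100% inhibition.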
# [12] = Cell Viability - LYMP2-015 (AID 971); details: LYMP2-015 lymphoblastoid cell viability; series mostly up to 92.2 µM; further: nearly all actives have a fitted effect of over 55% in size
# Summary of the method: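 Cytotoxicity readout: decrease in intracellular ATP (CellTiter-Glo luminescence) in 2500 LYMP2-015 lymphoblastoid cells/well after 24 h compound exposure at 37 C. Concentration-response data fitted with the standard Hill equation to give AC50.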
# [13] = Cell Viability - LYMP2-010 (AID 981); details: LYMP2-010 lymphoblastoid cell viability, qHTS; series mostly up to 92.2 µM;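 further: cells exposed to compound for 24 hours at 37 °C; nearly all actives have a fitted effect of over 55% in size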
# Summary of the method: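 CellTiter-Glo ATP luminescence measured cytotoxicity after 24 h compound exposure at 37 C. LYMP2-010 cells were seeded at 2500/well, with tetraoctylammonium bromide as control; concentration-response curves gave AC50 values by the Hill equation.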
# [14] = molecular target: Vitamin D3 receptor (Homo sapiens) (UniProt P11473); experiment: qHTS assay for small molecule agonists of vitamin D receptor signaling (AID 588543; calls by dose curve); details: HEK293T VDR-UAS-bla, beta-lactamase ratio, 16 h; series mostly up to 76.8 µM
# Sequence of Vitamin D3 receptor (Homo sapiens) (P11473 whole entry, looked up): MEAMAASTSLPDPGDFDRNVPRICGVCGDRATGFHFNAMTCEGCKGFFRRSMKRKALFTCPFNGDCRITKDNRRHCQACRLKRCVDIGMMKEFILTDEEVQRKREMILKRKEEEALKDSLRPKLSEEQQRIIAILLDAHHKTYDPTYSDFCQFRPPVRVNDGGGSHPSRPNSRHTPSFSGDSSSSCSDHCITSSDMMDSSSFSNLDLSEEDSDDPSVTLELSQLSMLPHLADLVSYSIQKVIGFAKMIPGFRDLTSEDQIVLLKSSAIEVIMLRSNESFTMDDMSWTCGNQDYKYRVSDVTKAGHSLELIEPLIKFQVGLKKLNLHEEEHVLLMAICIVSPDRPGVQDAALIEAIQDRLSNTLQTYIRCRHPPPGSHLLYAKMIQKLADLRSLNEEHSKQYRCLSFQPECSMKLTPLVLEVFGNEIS
# Summary of the method: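 β-lactamase reporter, VDR-UAS-bla HEK293T, agonist mode. Cells plated 5 h at 37 °C, compound titration 16 h at 37 °C, CCF4 dye 2 h RT, ratio 460/530 nm. Hill fit → EC50, efficacy vs 50 nM 1α,25-(OH)2D3.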
# [15] = qHTS assay for small molecule agonists of retinoid X receptor alpha signaling (AID 588544); details: HEK293T RXRa-UAS-bla, beta-lactamase reporter, 18 h; 530 nm emission
# [16] = molecular target: Thyroid hormone receptor beta (Homo sapiens) (UniProt P10828); experiment: qHTS assay for small molecule agonists of thyroid hormone receptor beta signaling (AID 588545; calls by dose curve); details: TR-UAS-bla GripTite HEK 293, beta-lactamase ratio, agonist mode, 18 h; series mostly up to 76.7 µM
# Sequence of Thyroid hormone receptor beta (Homo sapiens) (P10828 whole entry, looked up): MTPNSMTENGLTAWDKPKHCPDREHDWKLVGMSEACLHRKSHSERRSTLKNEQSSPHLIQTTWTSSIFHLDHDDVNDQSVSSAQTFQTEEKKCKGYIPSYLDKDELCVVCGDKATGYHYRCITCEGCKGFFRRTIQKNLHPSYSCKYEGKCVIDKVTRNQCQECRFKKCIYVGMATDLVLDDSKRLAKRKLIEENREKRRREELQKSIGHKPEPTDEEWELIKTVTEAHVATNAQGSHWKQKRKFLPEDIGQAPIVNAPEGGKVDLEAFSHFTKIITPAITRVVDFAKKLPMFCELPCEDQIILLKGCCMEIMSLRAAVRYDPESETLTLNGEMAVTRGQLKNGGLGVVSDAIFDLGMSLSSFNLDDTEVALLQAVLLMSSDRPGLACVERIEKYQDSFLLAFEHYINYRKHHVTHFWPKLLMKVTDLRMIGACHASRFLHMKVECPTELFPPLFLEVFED
# Summary of the method: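 TR-UAS-bla-GripTite HEK 293 cells in medium with 2% charcoal/dextran FBS, 0.1 mM NEAA and 1 mM sodium pyruvate were treated with titrated compounds for 18 hrs at 37 C. Beta-lactamase reporter was read with CCF4 dye (ex 405, em 460/530 nm); EC50 from Hill fits.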
# [17] = qHTS assay for small molecule activators of the nuclear factor-kappa B (NF-kB) signaling pathway (AID 651749; active means well fitted activation curve with a large enough effect in the signal ratio; the % refers to the signal ratio); details: NF-kB-bla ME-180 cells, beta-lactamase FRET ratio, 16 h; stronger effect = higher value
# Summary of the method: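 Human ME-180 cervical cells with an NF-kB-bla construct; compounds added via 23 nL pin transfer, DMSO as vehicle; incubation 16 hr. Reporter activity measured by FRET disruption.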
# [18] = qHTS assay for small molecule antagonists of the retinoid-related orphan receptor gamma (ROR-gamma) signaling pathway - cell viability counter screen (AID 720652; active means well fitted curve in the direction sought with a large enough effect in the repeat runs; an effect the other way counts as inactive or inconclusive;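 further: CHO reporter cells with doxycycline-induced ROR-gamma expression; compound exposure lasted 16 hr before ATP read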); details: RORgamma reporter cell line viability counter screen; series mostly up to 92.2 µM
# Summary of the method: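 Cytotoxicity counter screen: intracellular ATP (CellTiter-Glo luminescence) measured in the doxycycline-induced CHO RORE-luciferase reporter line after 16 hr compound exposure at 37 C, 5% CO2.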
# [19] = qHTS assay for small molecule activators of the human pregnane X receptor (PXR) signaling pathway (AID 720659; call rule not given here); details: DPX-2 HepG2 CYP3A4-luciferase, 24 h; series mostly up to 92.3 µM
# [20] = molecular target: Glucocorticoid receptor (Homo sapiens) (UniProt P04150); experiment: qHTS assay for small molecule agonists of glucocorticoid receptor signaling (AID 588532; active means well fitted curve in the direction sought with a large enough effect in the signal ratio, with a control signal flat; the % refers to the signal ratio); details: HeLa MMTV-bla, beta-lactamase ratio, agonist, 18 h; stronger effect = higher value; percent of dexamethasone control, DMSO zero
# Sequence of Glucocorticoid receptor (Homo sapiens) (P04150 whole entry, looked up): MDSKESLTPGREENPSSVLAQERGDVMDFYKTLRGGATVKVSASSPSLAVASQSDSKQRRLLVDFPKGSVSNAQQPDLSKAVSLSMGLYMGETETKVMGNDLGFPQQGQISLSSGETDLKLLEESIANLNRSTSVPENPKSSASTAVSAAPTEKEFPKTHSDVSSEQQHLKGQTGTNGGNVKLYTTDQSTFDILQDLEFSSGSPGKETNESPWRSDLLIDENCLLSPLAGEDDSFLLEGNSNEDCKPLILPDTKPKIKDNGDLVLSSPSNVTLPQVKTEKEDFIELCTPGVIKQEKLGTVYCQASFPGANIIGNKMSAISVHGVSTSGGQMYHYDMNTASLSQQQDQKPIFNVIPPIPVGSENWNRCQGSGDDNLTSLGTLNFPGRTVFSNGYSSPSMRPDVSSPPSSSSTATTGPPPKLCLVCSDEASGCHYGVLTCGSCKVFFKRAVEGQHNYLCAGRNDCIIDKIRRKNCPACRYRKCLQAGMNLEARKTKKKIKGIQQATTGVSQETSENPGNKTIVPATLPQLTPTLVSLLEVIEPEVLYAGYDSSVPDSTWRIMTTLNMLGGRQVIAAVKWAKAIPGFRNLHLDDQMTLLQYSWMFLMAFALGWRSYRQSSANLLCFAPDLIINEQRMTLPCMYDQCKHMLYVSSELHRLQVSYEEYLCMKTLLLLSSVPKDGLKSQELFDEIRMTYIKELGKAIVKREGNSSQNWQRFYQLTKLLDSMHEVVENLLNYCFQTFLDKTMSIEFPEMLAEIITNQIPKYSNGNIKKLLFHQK
# Summary of the method: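 Stimulation of a glucocorticoid response element-driven beta-lactamase gene was measured in HeLa cells. Responses were scaled between DMSO basal and 0.1 uM dexamethasone, then fitted for half-maximal stimulation.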
smiles,measurement,setting,value
Cc1c2ccccc2c(C)c2c1ccc1ccccc12,Potency,[1],36.6 µM (active)
same,Potency,[2],7.94 µM (active)
same,Potency,[3],25.1 µM (active)
same,Potency,[4],inactive
same,Potency,[5],44.7 µM (active)
same,Potency,[6],37.6 µM (active)
same,Potency,[7],13.3 µM (active)
same,Potency,[8],inactive
CCCCCCN,Potency,[1],> 92 µM (inactive)
same,Potency,[9],> 92 µM (inactive)
same,Potency,[10],> 92 µM (inactive)
same,Potency,[2],inactive
same,Potency,[11],inactive
same,Potency,[12],inactive
same,Potency,[13],inactive
same,Potency,[14],inactive
same,max response,[15],-10.9%
same,Potency,[16],inactive
same,Potency,[4],inactive
same,activation,[5],-1.84% (inactive)
same,activation,[17],-0.245% (inactive)
same,Potency,[6],inactive
same,Potency,[7],inactive
same,Potency,[8],inactive
same,Potency,[18],inactive
same,outcome,[19],inactive
Nc1cnn([C@@H]2O[C@H](CO)[C@@H](O)[C@H]2O)c(=O)n1,Potency,[9],> 92 µM (inactive)
same,Potency,[10],> 92 µM (inactive)
same,Potency,[2],inactive
same,Potency,[11],inactive
same,Potency,[3],inactive
same,Potency,[12],inactive
same,Potency,[13],inactive
same,activation,[20],-5.2% (inactive)
same,Potency,[14],inactive
same,max response,[15],11.7%
same,Potency,[16],inactive
same,Potency,[4],inactive
same,Potency,[5],0.794 µM (active)
same,Potency,[6],inactive
same,Potency,[7],5.31 µM (active)
same,Potency,[8],inactive
same,Potency,[18],inactive
same,outcome,[19],inactive
Nc1ccc(N=Nc2ccccc2)c(N)c1,Potency,[1],> 92 µM (inactive)
same,Potency,[9],> 92 µM (inactive)
same,Potency,[10],> 92 µM (inactive)
same,Potency,[11],12.6 µM (active)
same,Potency,[3],inactive
same,Potency,[12],inactive
same,Potency,[13],inactive
same,activation,[20],-4.54% (inactive)
same,max response,[15],0.404%
same,Potency,[16],inactive
same,activation,[5],-4.52% (inactive)
same,activation,[17],-1.7% (inactive)
same,Potency,[6],9.44 µM (active)
same,Potency,[7],inactive
same,Potency,[18],inactive
Cc1ccccc1OCC1CO1 (stereo not given),Potency,[9],> 92 µM (inactive)
same,Potency,[10],> 92 µM (inactive)
same,Potency,[2],inactive
same,Potency,[11],inactive
same,Potency,[3],inactive
same,Potency,[12],inactive
same,Potency,[13],inactive
same,activation,[20],-5.02% (inactive)
same,Potency,[14],inactive
same,max response,[15],14.4%
same,Potency,[4],inactive
same,activation,[5],-0.32% (inactive)
same,activation,[17],-1.53% (inactive)
same,Potency,[6],inactive
same,Potency,[7],inactive
same,Potency,[8],inactive
same,Potency,[18],inactive
same,outcome,[19],inactive
Brc1ccc(-c2ccccc2)cc1,Potency,[1],> 92 µM (inactive)
same,Potency,[9],> 92 µM (inactive)
same,Potency,[10],> 92 µM (inactive)
same,Potency,[2],inactive
same,Potency,[11],inactive
same,Potency,[3],inactive
same,Potency,[12],inactive
same,Potency,[13],inactive
same,activation,[20],-2.59% (inactive)
same,Potency,[14],inactive
same,max response,[15],4.33%
same,Potency,[16],inactive
same,activation,[5],-2.65% (inactive)
same,activation,[17],2.79% (inactive)
same,Potency,[7],inactive
same,Potency,[8],inactive
same,Potency,[18],inactive
same,outcome,[19],inactive
C=CC(=O)CC,Potency,[9],> 92 µM (inactive)
same,Potency,[10],> 92 µM (inactive)
same,Potency,[2],inactive
same,Potency,[11],inactive
same,Potency,[3],inactive
same,Potency,[12],inactive
same,Potency,[13],inactive
same,Potency,[14],inactive
same,max response,[15],-11.5%
same,Potency,[16],inactive
same,Potency,[4],inactive
same,activation,[5],-1.3% (inactive)
same,Potency,[6],inactive
same,Potency,[7],inactive
same,Potency,[8],inactive
